# Assay results: PMC7862700, “An all-to-all approach to the identification of sequence-specific readers for epigenetic DNA modifications on cytosine”
# How the values were obtained:
# Test in all cases: DAPPL (digital affinity profiling via proximity ligation, sequencing); 10 mM Tris-HCl pH 7.5, 50 mM NaCl, 1 mM DTT, 4% glycerol, room temperature, 30 min; GST-TFs on glutathione beads, 16-mer random dsDNA library, 0.1% formaldehyde crosslink after washing; high values mean tight binding
# [1] = biological target: T1, FEV (Homo sapiens, UniProt Q99581 1-238); details: protein: recombinant; tags: N-terminal GST; dsDNA, one strand shown
# T1 sequence: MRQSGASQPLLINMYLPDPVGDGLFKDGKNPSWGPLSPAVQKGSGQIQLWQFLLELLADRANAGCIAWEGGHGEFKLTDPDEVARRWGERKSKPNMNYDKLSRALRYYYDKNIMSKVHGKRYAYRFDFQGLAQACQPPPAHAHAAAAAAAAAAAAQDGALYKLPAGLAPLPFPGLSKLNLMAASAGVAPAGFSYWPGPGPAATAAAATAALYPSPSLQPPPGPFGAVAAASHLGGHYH
# Summary of the method: (§1)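 Binding signal is given per hexamer as its read frequency for a factor divided by its frequency in the tag-only sample. GST-fused human transcription factors were expressed in yeast, captured on glutathione beads, barcoded with DNA and pooled with that sample, then incubated with 200 nmole of a 16-mer random double-stranded DNA library in Tris/NaCl/DTT/glycerol buffer for 30 min at room temperature. The pools were then washed, crosslinked, proximity-ligated, amplified by PCR and sequenced on an Illumina NextSeq500.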
# [2] = biological target: ETV5 (Homo sapiens, UniProt P41161 1-510); details: protein: recombinant; tags: N-terminal GST; dsDNA, one strand shown
# Summary of the method: as §1
# [3] = biological target: HSF1 (Homo sapiens, UniProt Q00613 1-529); details: protein: recombinant; tags: N-terminal GST; chain copies: 3; dsDNA, one strand shown
# Summary of the method: as §1
# [4] = biological target: T2, SPIC (Homo sapiens, UniProt Q8N5J4 1-248); details: protein: recombinant; tags: N-terminal GST; dsDNA, one strand shown
# T2 sequence: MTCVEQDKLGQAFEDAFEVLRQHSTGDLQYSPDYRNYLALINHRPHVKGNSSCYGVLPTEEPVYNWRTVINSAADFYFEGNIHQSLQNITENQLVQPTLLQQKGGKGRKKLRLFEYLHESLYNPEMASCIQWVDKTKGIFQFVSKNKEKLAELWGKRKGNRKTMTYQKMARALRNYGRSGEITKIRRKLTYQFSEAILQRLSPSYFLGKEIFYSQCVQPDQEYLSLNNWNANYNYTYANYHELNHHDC
# Summary of the method: as §1
# [5] = biological target: ELF4 (Homo sapiens, UniProt Q99607 1-663); details: protein: recombinant; tags: N-terminal GST; dsDNA, one strand shown
# Summary of the method: as §1
# [6] = biological target: T3, ELK4 (Homo sapiens, UniProt P28324-2 1-405); details: protein: recombinant; tags: N-terminal GST; dsDNA, one strand shown
# T3 sequence: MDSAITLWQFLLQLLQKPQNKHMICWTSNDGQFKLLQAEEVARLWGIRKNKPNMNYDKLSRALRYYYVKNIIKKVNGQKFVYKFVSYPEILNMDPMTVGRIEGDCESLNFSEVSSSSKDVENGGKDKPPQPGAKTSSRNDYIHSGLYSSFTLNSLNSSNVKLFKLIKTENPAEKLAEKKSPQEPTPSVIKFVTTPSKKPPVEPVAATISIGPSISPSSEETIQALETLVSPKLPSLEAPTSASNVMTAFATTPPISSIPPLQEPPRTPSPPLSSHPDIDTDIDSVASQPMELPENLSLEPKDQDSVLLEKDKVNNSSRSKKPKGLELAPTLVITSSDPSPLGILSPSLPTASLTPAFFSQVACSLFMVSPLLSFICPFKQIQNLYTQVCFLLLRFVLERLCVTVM
# Summary of the method: as §1
# [7] = biological target: T4, ETV2 (Homo sapiens, UniProt O00321 1-342); details: protein: recombinant; tags: N-terminal GST; dsDNA, one strand shown
# T4 sequence: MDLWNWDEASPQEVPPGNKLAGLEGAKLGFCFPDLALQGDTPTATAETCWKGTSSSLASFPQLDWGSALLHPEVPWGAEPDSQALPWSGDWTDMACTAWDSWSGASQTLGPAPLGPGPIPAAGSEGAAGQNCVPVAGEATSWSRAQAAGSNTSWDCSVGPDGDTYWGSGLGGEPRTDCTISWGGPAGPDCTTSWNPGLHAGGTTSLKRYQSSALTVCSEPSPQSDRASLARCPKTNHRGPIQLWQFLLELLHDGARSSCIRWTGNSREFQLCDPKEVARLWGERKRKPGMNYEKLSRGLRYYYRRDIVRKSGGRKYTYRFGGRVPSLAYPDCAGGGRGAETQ
# Summary of the method: as §1
# [8] = biological target: T5, ELF3 (Homo sapiens, UniProt P78545 1-371); details: protein: recombinant; tags: N-terminal GST; dsDNA, one strand shown
# T5 sequence: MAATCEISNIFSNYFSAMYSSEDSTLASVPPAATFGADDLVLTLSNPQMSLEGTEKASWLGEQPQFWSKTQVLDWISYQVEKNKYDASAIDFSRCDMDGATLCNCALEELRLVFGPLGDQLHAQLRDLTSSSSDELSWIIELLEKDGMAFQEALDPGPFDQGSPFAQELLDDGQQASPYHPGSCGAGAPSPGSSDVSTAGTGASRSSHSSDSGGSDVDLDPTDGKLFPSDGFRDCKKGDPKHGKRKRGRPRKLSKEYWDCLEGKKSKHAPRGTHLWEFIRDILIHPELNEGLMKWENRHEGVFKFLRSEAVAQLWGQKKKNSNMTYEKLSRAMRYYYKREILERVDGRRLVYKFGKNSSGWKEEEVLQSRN
# Summary of the method: as §1
# [9] = biological target: CRX (Homo sapiens, UniProt O43186 1-299); details: protein: recombinant; tags: N-terminal GST; dsDNA, one strand shown
# Summary of the method: as §1
# [10] = biological target: ETV1 (Homo sapiens, UniProt P50549 1-477); details: protein: recombinant; tags: N-terminal GST; dsDNA, one strand shown
# Summary of the method: as §1
# Chain of HSF1 (Q00613 whole entry): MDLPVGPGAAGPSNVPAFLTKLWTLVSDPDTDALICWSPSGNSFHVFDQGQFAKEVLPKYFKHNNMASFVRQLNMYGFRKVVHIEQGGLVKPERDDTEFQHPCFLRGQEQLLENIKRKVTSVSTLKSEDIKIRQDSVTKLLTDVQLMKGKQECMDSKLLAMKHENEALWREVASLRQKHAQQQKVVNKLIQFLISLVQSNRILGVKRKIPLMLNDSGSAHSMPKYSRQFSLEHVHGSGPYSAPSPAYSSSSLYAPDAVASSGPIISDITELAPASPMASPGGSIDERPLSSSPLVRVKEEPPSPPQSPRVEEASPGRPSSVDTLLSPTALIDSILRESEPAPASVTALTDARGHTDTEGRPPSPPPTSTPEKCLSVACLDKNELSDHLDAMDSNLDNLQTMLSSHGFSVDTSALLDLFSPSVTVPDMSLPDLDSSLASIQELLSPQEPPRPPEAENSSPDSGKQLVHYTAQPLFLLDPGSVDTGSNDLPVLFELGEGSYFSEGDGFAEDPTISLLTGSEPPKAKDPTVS
# Chain of ETV1 (P50549 whole entry): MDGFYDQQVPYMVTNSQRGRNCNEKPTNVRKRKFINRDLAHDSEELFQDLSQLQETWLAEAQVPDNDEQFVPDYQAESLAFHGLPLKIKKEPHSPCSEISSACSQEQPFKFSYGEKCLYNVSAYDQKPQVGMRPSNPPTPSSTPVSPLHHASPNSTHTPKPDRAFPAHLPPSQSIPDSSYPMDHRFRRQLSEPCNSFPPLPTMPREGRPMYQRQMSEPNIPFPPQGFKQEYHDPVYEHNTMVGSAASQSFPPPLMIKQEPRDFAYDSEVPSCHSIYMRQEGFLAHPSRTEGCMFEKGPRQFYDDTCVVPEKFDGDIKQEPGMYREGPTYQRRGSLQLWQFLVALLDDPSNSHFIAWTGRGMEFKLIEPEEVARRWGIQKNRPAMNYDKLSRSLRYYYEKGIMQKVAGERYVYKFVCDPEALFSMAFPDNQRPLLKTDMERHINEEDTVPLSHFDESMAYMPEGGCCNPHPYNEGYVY
# Chain of ELF4 (Q99607 whole entry): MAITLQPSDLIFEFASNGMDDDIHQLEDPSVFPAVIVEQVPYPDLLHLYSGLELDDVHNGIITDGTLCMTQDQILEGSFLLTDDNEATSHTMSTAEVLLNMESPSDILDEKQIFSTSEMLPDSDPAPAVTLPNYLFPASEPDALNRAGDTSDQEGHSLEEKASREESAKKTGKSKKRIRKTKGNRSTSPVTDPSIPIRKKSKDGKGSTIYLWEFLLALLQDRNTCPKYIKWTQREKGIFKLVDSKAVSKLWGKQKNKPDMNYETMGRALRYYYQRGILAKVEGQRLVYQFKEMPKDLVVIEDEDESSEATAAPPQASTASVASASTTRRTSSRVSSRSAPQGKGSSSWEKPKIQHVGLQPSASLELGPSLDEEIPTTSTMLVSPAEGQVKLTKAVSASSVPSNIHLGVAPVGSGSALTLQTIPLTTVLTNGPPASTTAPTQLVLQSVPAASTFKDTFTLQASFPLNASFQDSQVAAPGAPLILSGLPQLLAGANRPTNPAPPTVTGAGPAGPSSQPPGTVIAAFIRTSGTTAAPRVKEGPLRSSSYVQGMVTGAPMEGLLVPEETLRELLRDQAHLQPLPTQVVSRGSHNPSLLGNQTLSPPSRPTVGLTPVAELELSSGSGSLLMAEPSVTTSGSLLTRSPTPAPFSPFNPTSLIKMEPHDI
# Chain of ETV5 (P41161 whole entry): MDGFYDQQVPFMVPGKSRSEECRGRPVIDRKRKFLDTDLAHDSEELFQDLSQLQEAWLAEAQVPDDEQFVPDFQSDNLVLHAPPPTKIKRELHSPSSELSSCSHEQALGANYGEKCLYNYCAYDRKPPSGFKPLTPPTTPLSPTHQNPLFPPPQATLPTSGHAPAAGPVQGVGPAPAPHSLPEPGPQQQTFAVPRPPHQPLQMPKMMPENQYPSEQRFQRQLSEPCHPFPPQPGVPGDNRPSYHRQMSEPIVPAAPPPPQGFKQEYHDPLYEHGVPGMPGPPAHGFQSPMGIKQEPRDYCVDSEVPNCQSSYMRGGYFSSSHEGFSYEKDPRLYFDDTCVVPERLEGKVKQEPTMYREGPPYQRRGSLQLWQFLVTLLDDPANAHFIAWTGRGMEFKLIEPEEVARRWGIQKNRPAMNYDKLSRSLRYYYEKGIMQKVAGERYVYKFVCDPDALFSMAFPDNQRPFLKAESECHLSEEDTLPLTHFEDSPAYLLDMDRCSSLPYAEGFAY
# Chain of CRX (O43186 whole entry): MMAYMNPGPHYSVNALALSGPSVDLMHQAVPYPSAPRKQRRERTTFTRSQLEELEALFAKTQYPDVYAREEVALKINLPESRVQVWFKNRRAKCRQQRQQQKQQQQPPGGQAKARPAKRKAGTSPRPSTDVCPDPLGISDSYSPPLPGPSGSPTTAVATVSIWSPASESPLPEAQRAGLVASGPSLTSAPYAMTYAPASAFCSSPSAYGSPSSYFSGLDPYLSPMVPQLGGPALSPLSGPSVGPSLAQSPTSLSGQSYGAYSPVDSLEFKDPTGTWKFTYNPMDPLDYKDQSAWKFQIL
sequence,measurement,setting,value
ACCAAT,binding signal,[1],"1.25 fold enrichment (6-mer frequency, TF over GST control)"
same,binding signal,[2],"1.24 fold enrichment (6-mer frequency, TF over GST control)"
same,binding signal,[3],"1.16 fold enrichment (6-mer frequency, TF over GST control)"
same,binding signal,[4],"1.31 fold enrichment (6-mer frequency, TF over GST control)"
same,binding signal,[5],"1.38 fold enrichment (6-mer frequency, TF over GST control)"
same,binding signal,[6],"1.35 fold enrichment (6-mer frequency, TF over GST control)"
same,binding signal,[7],"1.13 fold enrichment (6-mer frequency, TF over GST control)"
same,binding signal,[8],"1.28 fold enrichment (6-mer frequency, TF over GST control)"
same,binding signal,[9],"1.16 fold enrichment (6-mer frequency, TF over GST control)"
same,binding signal,[10],"1.3 fold enrichment (6-mer frequency, TF over GST control)"
